According to the supplement of paper PMC12636033:
± gives the standard deviation of the averaged measurements. In all, about 33,000 sequences were measured (“E-score (rank enrichment, -0.5 to 0.5)”: median about -0.0068, highest 2% from about 0.24 on). The full list was thinned out, with the highest values kept by preference.

The sequences below were run on muMax20 (Max(13-93) K31hArg/K57hArg, M65Nle) (assay: PBM 8-mer E-score (E-score (rank enrichment, -0.5 to 0.5)); higher = stronger preferential binding).
Method: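 Protein binding microarray (universal PBM chip covering all 10-mers in fixed probe flanks) with chemically synthesized human Max(13-93) bHLH-LZ analogs (not full-length Max) bearing noncanonical residues (hArg, Tha, Aib, Nle at 65) and aromatic Cys staples. Read-out per 8-mer (and its reverse complement): E-score (rank-based enrichment, -0.5 to 0.5) and Z-score of median probe intensity.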

Sequence	PBM 8-mer E-score
CATGCATC	0.0441 ± 0.017
ACCCGCCC	0.172 ± 0.024
AATGAACT	-0.00523 ± 0.086
ACACTGTG	0.0421 ± 0.2
CAGCCGTA	-0.128 ± 0.029
AGACCAGA	-0.0423 ± 0.084
AACAAACA	0.234 ± 0.022
AAACTCGG	-0.00029 ± 0.062
CCTTATTC	-0.029 ± 0.059
ATCCTAGC	0.247 ± 0.0046
AATATTTG	0.167 ± 0.11
CACGTGTA	0.444 ± 0.054
TGTATTAA	0.184 ± 0.096
TTACAAAA	0.126 ± 0.043
ATACTAAA	0.242 ± 0.038
GCGAATCA	-0.157 ± 0.067
GACAAAAA	0.144 ± 0.007
ATGGATCG	-0.294 ± 0.055
GTAGTAGA	0.0328 ± 0.058
AACAATAC	0.319 ± 0.063
CCACGCGC	0.03925 ± 0.00016
ATCTCCCA	0.0498 ± 0.043
AACACGGG	0.0469 ± 0.0099
CCACGTGG	0.475 ± 0.032
TAGAAGAA	-0.0576 ± 0.025

Sequence	PBM 8-mer E-score
AAATACAT	0.259 ± 0.061
ATATTCAC	0.181 ± 0.12
ACCTAGAT	-0.0454 ± 0.032
AATATGTA	0.124 ± 0.0062
GATCAACA	0.0109 ± 0.0053
AGATATAT	0.176 ± 0.023
TAAAAATA	0.131 ± 0.048
ATCAGCGC	-0.0642 ± 0.0034
ACGCACAT	0.277 ± 0.039
AACGTGCC	-0.0196 ± 0.033
ATTGTATC	0.304 ± 0.027
ATGCGCAC	-0.00186 ± 0.029
CAAAACAC	-0.0123 ± 0.11
TCACTCAA	0.0768 ± 0.022
ACGTATTA	0.25 ± 0.076
CGAGCACC	-0.226 ± 0.0053
CAATAAAA	0.197 ± 0.038
TAATACTA	0.252 ± 0.0039
ATACAAAG	0.136 ± 0.09
TCGATTAA	0.261 ± 0.051
TAGTACTA	0.0405 ± 0.17
ACAGCAGG	-0.0464 ± 0.034
CACATGCG	0.172 ± 0.11
AAATTTCG	0.186 ± 0.12
TAGACTCA	-0.163 ± 0.0053

Sequence	PBM 8-mer E-score
AATAGGTC	-0.0485 ± 0.14
AACCACGT	0.369 ± 0.057
ATAAGAAA	0.141 ± 0.043
CCGTGGAG	-0.131 ± 0.092
CTAGTGCA	0.0056 ± 0.097
CTACCGCC	-0.156 ± 0.014
ACTGATTA	0.0963 ± 0.055
CAGTGCAG	-0.189 ± 0.011
ATACCCCG	-0.0795 ± 0.096
AAGCTACG	0.0404 ± 0.15
ATATATGG	0.258 ± 0.028
TCAATAAA	0.114 ± 0.043
CGGTACAC	-0.0567 ± 0.015
CATAAATG	-0.0552 ± 0.089
AGGAAGTG	-0.0996 ± 0.0079
AGAATATA	0.254 ± 0.039
GATATTAA	0.134 ± 0.028
AATTAAAG	0.108 ± 0.13
ACGTGTAA	0.327 ± 0.048
AGAACGAG	0.133 ± 0.061
AGCACGTA	0.0788 ± 0.0046
ACATCATC	0.166 ± 0.041
ACGTGGGG	0.16 ± 0.039
GTTAATCA	0.204 ± 0.072
ATTACAGA	0.0555 ± 0.062

Sequence	PBM 8-mer E-score
GACGTGGA	0.04 ± 0.064
ACAAAGCG	0.0741 ± 0.0089
CCACGTGC	0.463 ± 0.03
CATGGACG	0.0146 ± 0.1
ACTGAGGA	-0.126 ± 0.025
CTCAGGAG	-0.162 ± 0.071
CCACGTTA	0.246 ± 0.059
ATTAAAAC	0.269 ± 0.022
ATTCCCCA	0.209 ± 0.066
TGCTTAAA	0.024 ± 0.12
ACATAAAA	0.229 ± 0.019
CAAAAGGC	0.0129 ± 0.021
AGAAGCAA	0.1 ± 0.028
TGGAGACA	-0.0387 ± 0.082
CCTTTTCA	0.295 ± 0.091
TGTTAAAA	0.154 ± 0.061
GTATAACA	0.228 ± 0.019
GAGGCAAA	0.154 ± 0.077
ACGATAGA	-0.0358 ± 0.083
ATTGATCG	0.103 ± 0.027
AGTATACT	0.258 ± 0.04
CCAGCTAC	-0.139 ± 0.0043
GGCGGGAA	-0.0111 ± 0.026
CACACGCA	0.0877 ± 0.054
ATTATTTC	0.186 ± 0.039

Sequence	PBM 8-mer E-score
ACAGAGGG	-0.155 ± 0.0044
AATAATTA	0.26 ± 0.072
GGTTTCAA	0.0825 ± 0.073
ATTGTTTA	0.103 ± 0.011
CATACACA	0.221 ± 0.047
CATGTTAC	0.123 ± 0.025
AATATAGT	0.219 ± 0.013
AAATTGTT	0.136 ± 0.14
CCCAAATA	0.176 ± 0.061
TAAAACCA	0.131 ± 0.048
TAAATATA	0.246 ± 0.014
AATGAAAT	0.0911 ± 0.04
ACAAAAAA	0.249 ± 0.033
CTCTACCC	0.0459 ± 0.077
CCTGAAAG	0.0218 ± 0.0043
GATGATTA	0.0475 ± 0.008
ACGCTCTA	0.000195 ± 0.019
ATAACATG	0.199 ± 0.064
GTGGCACA	0.137 ± 0.017
AGGCGCGC	0.115 ± 0.0093
ACATATGG	0.12 ± 0.078
AAATTGTA	0.282 ± 0.017
ACATTTAG	0.136 ± 0.066
CGCGCTCC	-0.0678 ± 0.11
ATAGAAAT	0.15 ± 0.089

Sequence	PBM 8-mer E-score
AAATTATG	0.211 ± 0.015
ATAAAACG	0.194 ± 0.02
TAACAATA	0.257 ± 0.033
TAACTATA	0.303 ± 0.0032
GGCGGGGA	0.245 ± 0.082
CCAATTTA	0.131 ± 0.034
ACCACATG	0.319 ± 0.077
TCAAGAAA	0.103 ± 0.021
CCATGTTA	0.109 ± 0.039
TAAACAAA	0.184 ± 0.008
GAATCACA	-0.0241 ± 0.022
AAGCGAGG	-0.129 ± 0.12
ACGCACGC	0.174 ± 0.014
AAAGTAGA	0.0577 ± 0.0065
CGCCATTA	-0.0752 ± 0.029
CAGGCTTC	-0.0969 ± 0.0043
AGCCTATC	0.0159 ± 0.029
ATAATGTA	0.276 ± 0.0095
CAAAAACG	0.111 ± 0.068
ACTTATAA	0.0449 ± 0.25
GAGCACCC	-0.166 ± 0.061
AACATGTT	0.22 ± 0.04
AAAATAAA	0.116 ± 0.064
ACACTTCT	-0.0487 ± 0.018
AATTATTA	0.309 ± 0.036

Sequence	PBM 8-mer E-score
CTGTGGTA	0.0865 ± 0.061
GAAAAATA	0.158 ± 0.027
TAGATCTA	0.0708 ± 0.14
ACGTGCGG	0.105 ± 0.078
CCATACAG	-0.0198 ± 0.047
CACGGGCG	-0.217 ± 0.14
CTTTGAAA	0.159 ± 0.0086
GAAATGTA	0.0974 ± 0.0077
AATATTCA	0.259 ± 0.0058
AATATTAA	0.304 ± 0.025
CGCACTAG	-0.0251 ± 0.025
GCACCCCA	-0.0239 ± 0.0035
AACGAGGT	-0.0494 ± 0.052
ACATTTAA	0.258 ± 0.14
AGATAGAG	-0.0243 ± 0.056
CTATCGTC	-0.0258 ± 0.024
AGTTAGTA	0.27 ± 0.033
ACTACACA	0.315 ± 0.053
ACGTGGCC	0.114 ± 0.13
CATTATAA	0.0818 ± 0.00099
GCCTGTTA	0.0517 ± 0.1
GACATGGC	0.0454 ± 0.031
